Data from PubChem BioAssay (EPA / NIEHS).
Results filed as inconclusive are left out. Where a structure was tested more than once in an assay, its records may differ in their call. The source made the active and inactive calls. Rule for the calls, unless noted: active = hit-call score of the fitted dose curve at least 0.9, where 1 is the maximum; inactive = score below 0.9.

Assays:
[1] = target: Paired box protein Pax-6 (Homo sapiens) (UniProt P26367); assay: ATG_Pax6_CIS: Attagene CIS-FACTORIAL HepG2 Assay for human Paired Box 6 (PAX6) (AID 2282956); conditions: HepG2 CIS-FACTORIAL PAX6 reporter transcription, RNA readout; actives raise or lower the signal
How it was run: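 Values derive from bidirectional curve fitting of reporter mRNA signal relative to DMSO. HepG2 cells bearing transfected cis-regulated MRTUs were exposed for 24 h; transcripts were read by RT-PCR and capillary electrophoresis.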

[2] = ATG_PXRE_CIS: Attagene CIS-FACTORIAL HepG2 Assay for human Pregnane X Receptor Element (PXRE) (AID 2282957); conditions: HepG2 Attagene CIS-FACTORIAL PXRE reporter, mRNA; actives raise or lower the signal
How it was run: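 Using HepG2 transfected with multiple reporter transcription units, endogenous factor-driven transcription was scored as reporter mRNA after 24 h exposure.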

[3] = ATG_PPRE_CIS: Attagene CIS-FACTORIAL HepG2 Assay for human Peroxisome Proliferator-activated Response Element (PPRE) (AID 2282958); conditions: HepG2 PPRE cis-element reporter, Attagene transcription factor profiling; actives raise or lower the signal
How it was run: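 Endogenous PPRE-driven transcription is measured in HepG2 cells carrying transfected multi-reporter constructs. Reporter transcripts are quantified by RT-PCR, HpaI digestion and capillary electrophoresis 24 h after dosing. DMSO baseline, bidirectional fit.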

[4] = ATG_RORE_CIS: Attagene CIS-FACTORIAL HepG2 Assay for human RAR-related Orphan Receptor Element (RORE) (AID 2282959); conditions: HepG2 Attagene cis-factorial RORE reporter, mRNA; actives raise or lower the signal
How it was run: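 RORE reporter transcripts reflecting endogenous factor activity were read after 24 h compound exposure of transfected HepG2 cells, using reverse transcription, PCR, fluorescent labelling and capillary electrophoresis sizing. Gain or loss fitted against DMSO.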

[5] = ATG_Sox_CIS: Attagene CIS-FACTORIAL HepG2 Assay for human SRY-box transcription factor (SOX) (AID 2282960); conditions: HepG2 Attagene cis-factorial SOX reporter, mRNA; actives raise or lower the signal
How it was run: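 Reporter transcripts, measured by RT-PCR and capillary electrophoresis of labelled fragments, report endogenous SOX transcription factor activity. Transiently transfected human HepG2 cells receive chemical for 24 h; changes in either direction are fitted relative to DMSO.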

[6] = target: Transcription factor Sp1 (Homo sapiens) (UniProt P08047); assay: ATG_Sp1_CIS: Attagene CIS-FACTORIAL HepG2 Assay for human Specificity Protein 1 (Sp1) (AID 2282961); conditions: HepG2 Sp1 cis-reporter transcription, actives raise or lower the signal
How it was run: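 Read-out is reporter transcript level, measured by RT-PCR and fluorescent capillary electrophoresis after 24 h chemical treatment. System: transiently transfected HepG2 cells reporting endogenous transcription factor activity; gain or loss fitted against DMSO baseline.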

[7] = ATG_SREBP_CIS: Attagene CIS-FACTORIAL HepG2 Assay for human Sterol Regulatory Element Binding (SREBP) (AID 2282962); conditions: HepG2 Attagene cis-factorial SREBP reporter, mRNA; actives raise or lower the signal
How it was run: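 Values derive from bidirectional curve fitting with DMSO as baseline. The underlying measurement is reporter mRNA from cis-element-regulated units in transiently transfected HepG2, quantified by RT-PCR and capillary electrophoresis after 24 h exposure.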

[8] = target: Signal transducer and activator of transcription 3 (Homo sapiens) (UniProt P40763); assay: ATG_STAT3_CIS: Attagene CIS-FACTORIAL HepG2 Assay for human Signal Transducer and Activator of Transcription 3 (STAT3) (AID 2282963); conditions: HepG2, Attagene cis-factorial STAT3 reporter transcription; actives raise or lower the signal
How it was run: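 HepG2, MRTU-transfected, 24 h dosing. RNA → RT → PCR → FAM label → HpaI → CE. Bidirectional fit vs DMSO.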

[9] = ATG_TA_CIS: Attagene CIS-FACTORIAL HepG2 Assay for human TA Basal Promoter (AID 2282964); conditions: HepG2 Attagene CIS-factorial TA basal promoter reporter; actives raise or lower the signal
How it was run: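 Transient MRTU transfection of HepG2 preceded 24 h compound exposure. Reporter mRNA levels were then read by RT-PCR with capillary electrophoresis, and this background-control endpoint was fitted bidirectionally to DMSO.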

[10] = ATG_TCF_b_cat_CIS: Attagene CIS-FACTORIAL HepG2 Assay for human T-Cell-Factor with beta-catenin (TCF/b-cat) (AID 2282965); conditions: HepG2 TCF/beta-catenin cis-reporter transcription, actives raise or lower the signal
How it was run: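 In this cis-format system, transfected HepG2 cells report endogenous transcription factor activity. Readout after 24 h exposure is reporter transcript abundance from RT-PCR and capillary electrophoresis, analysed for gain or loss of signal versus DMSO.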

[11] = ATG_TAL_CIS: Attagene CIS-FACTORIAL HepG2 Assay for human TAL Basal Promoter (AID 2282966); conditions: HepG2 Attagene cis-factorial TAL promoter reporter; actives raise or lower the signal;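 note: background control endpoint measuring basal TAL promoter reporter mRNA not a specific factor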
How it was run: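 After 24 hours of chemical exposure, transfected HepG2 cells yielded RNA that was converted to 6-FAM-labelled, HpaI-digested reporter fragments for capillary electrophoresis. Values derive from bidirectional fitting against DMSO controls.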

[12] = ATG_TGFb_CIS: Attagene CIS-FACTORIAL HepG2 Assay for human Transforming Growth Factor (TGF) (AID 2282967); conditions: HepG2 Attagene CIS TGFb reporter, mRNA transcription; actives raise or lower the signal
How it was run: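 After a 24-hour incubation with compound, transfected HepG2 cells were lysed for RNA; reporter cDNA was amplified, fluorescently end-labeled and separated by CE. DMSO served as baseline for bidirectional fits.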

[13] = ATG_VDRE_CIS: Attagene CIS-FACTORIAL HepG2 Assay for human Vitamin D Receptor Element (VDRE) (AID 2282968); conditions: HepG2 VDRE cis-reporter transcription, actives raise or lower the signal
How it was run: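 Steps: transfect HepG2 with multiple reporter transcription units; dose chemicals 24 h; isolate RNA; RT-PCR; label with 6-FAM primer extension; HpaI digest; capillary electrophoresis. Curves fitted both directions against DMSO.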

[14] = target: Nuclear receptor subfamily 1 group I member 3 (Homo sapiens) (UniProt Q14994); assay: ATG_CAR_TRANS: Attagene TRANS-FACTORIAL HepG2 Assay for human Constitutive Androstane Receptor (CAR) (AID 2282969; active = hit-call score of the fitted dose curve at least 0.9, where 1 is the maximum;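 note: activators raise reporter mRNA above DMSO so AC50 marks induction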); conditions: HepG2 Attagene TRANS-FACTORIAL CAR reporter
How it was run: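 Steps: transient transfection of HepG2 with multiple GAL4-UAS reporter units; 24 h compound incubation; RNA isolation, RT-PCR, 6-FAM primer extension, HpaI digest; capillary electrophoresis. Gain-of-signal relative to DMSO negative control.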

[15] = target: Estrogen receptor (Homo sapiens) (UniProt P03372); assay: ATG_ERa_TRANS: Attagene TRANS-FACTORIAL HepG2 Assay for human Estrogen Receptor alpha (ERa) (AID 2282970; active = hit-call score of the fitted dose curve at least 0.9, where 1 is the maximum); conditions: HepG2 Attagene TRANS ERa GAL4 reporter, mRNA
How it was run: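 Liver-derived HepG2 cells expressing chimeric nuclear receptor-Gal4 proteins from transient transfection were exposed for 24 hours. Gain of reporter mRNA signal versus DMSO, read by capillary electrophoresis of FAM-labelled PCR products, was recorded.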

[16] = target: X-box-binding protein 1 (Homo sapiens) (UniProt P17861); assay: ATG_Xbp1_CIS: Attagene CIS-FACTORIAL HepG2 Assay for human X-box Binding Protein 1 (XBP1) (AID 2282972); conditions: HepG2 XBP1 cis-element reporter, Attagene multiplex; actives raise or lower the signal
How it was run: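 Human hepatoma HepG2, cis-element reporter system, 24 h treatment; mRNA quantified by RT-PCR/CE fluorescence; fit relative to DMSO.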

[17] = ATG_M_19_TRANS: Attagene TRANS-FACTORIAL HepG2 Assay for M19 Transcription Factor (Internal Marker) (AID 2282974; active = hit-call score of the fitted dose curve at least 0.9, where 1 is the maximum); conditions: HepG2 Attagene TRANS-FACTORIAL M19 internal marker reporter
How it was run: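 Background-control readout: after 24 h chemical exposure of transfected HepG2 carrying GAL4-driven reporter units, RNA was reverse-transcribed, amplified, fluorescently labeled and sized by capillary electrophoresis; gain-of-signal fit against DMSO.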

[18] = ATG_GAL4_TRANS: Attagene TRANS-FACTORIAL HepG2 Assay for GAL4 (Internal Marker) (AID 2282976; active = hit-call score of the fitted dose curve at least 0.9, where 1 is the maximum); conditions: HepG2 Attagene TRANS GAL4 internal marker reporter
How it was run: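 First, HepG2 cells were transfected with reporter units under GAL4-UAS control. Next, they were treated with chemical for 24 h. Finally, RNA was reverse-transcribed, PCR-amplified, FAM-labelled and resolved by capillary electrophoresis, with induction scored against DMSO.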

[19] = target: Steroid hormone receptor ERR1 (Homo sapiens) (UniProt P11474); assay: ATG_ERRa_TRANS: Attagene TRANS-FACTORIAL HepG2 Assay for human Estrogen-Related Receptor alpha (ERRa) (AID 2282971; active = hit-call score of the fitted dose curve at least 0.9, where 1 is the maximum); conditions: HepG2 Attagene TRANS reporter, ERRa transactivation
How it was run: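 Reporter transcript induction was quantified by RT-PCR and capillary electrophoresis of FAM-labelled, HpaI-cut products after 24 h treatment of HepG2 cells carrying transiently transfected GAL4-UAS reporter units and an exogenous ERRa-Gal4 fusion; activity scored as increase over DMSO.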

Measured: AC50

Nuclear receptor subfamily 1 group I member 3 (Homo sapiens), sequence (Q14994 whole entry, looked up, the tested form may be a part): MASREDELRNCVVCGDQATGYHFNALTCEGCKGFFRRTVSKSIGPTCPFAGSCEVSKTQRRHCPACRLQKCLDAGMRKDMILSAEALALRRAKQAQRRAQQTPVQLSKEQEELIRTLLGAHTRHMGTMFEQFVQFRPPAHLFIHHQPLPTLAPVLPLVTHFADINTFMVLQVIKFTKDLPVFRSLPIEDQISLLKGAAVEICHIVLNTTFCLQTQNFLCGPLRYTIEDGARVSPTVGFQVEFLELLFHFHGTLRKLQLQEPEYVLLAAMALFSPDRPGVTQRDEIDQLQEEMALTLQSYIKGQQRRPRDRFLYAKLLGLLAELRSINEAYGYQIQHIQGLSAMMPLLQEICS
Paired box protein Pax-6 (Homo sapiens), sequence (P26367 whole entry, looked up): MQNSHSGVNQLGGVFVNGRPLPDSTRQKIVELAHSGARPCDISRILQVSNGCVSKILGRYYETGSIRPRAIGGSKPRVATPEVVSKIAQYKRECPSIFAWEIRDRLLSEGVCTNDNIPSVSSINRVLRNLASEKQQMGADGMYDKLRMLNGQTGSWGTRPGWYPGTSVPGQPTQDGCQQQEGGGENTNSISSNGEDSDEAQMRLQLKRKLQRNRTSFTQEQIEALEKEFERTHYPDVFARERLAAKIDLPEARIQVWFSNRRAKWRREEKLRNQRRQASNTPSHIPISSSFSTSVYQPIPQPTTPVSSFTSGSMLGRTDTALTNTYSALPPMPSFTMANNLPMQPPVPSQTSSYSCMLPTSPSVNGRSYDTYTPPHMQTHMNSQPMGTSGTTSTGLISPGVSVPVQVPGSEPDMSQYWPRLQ
Estrogen receptor (Homo sapiens), sequence (P03372 whole entry, looked up, the tested form may be a part): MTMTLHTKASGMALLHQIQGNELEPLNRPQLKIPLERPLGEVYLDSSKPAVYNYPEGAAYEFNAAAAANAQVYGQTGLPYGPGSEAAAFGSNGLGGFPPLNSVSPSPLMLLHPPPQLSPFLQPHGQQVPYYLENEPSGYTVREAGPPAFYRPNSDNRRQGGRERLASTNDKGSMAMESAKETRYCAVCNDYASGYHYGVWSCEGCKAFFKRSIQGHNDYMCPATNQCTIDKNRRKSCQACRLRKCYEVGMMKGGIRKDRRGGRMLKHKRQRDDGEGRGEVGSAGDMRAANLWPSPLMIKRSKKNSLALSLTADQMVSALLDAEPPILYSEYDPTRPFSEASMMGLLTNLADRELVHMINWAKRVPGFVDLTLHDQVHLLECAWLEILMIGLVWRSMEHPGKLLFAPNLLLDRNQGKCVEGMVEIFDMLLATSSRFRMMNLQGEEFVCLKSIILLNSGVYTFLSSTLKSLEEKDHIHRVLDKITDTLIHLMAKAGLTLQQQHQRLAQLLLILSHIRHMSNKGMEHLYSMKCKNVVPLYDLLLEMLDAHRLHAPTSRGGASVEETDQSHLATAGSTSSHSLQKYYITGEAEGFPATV
X-box-binding protein 1 (Homo sapiens), sequence (P17861 whole entry, looked up): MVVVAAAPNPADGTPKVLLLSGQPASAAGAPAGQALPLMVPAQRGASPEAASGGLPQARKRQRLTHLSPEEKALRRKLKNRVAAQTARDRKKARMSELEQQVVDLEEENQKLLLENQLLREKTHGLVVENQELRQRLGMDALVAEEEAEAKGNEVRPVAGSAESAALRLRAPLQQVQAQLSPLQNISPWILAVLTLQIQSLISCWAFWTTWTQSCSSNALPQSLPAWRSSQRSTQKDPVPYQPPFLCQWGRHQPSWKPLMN
Transcription factor Sp1 (Homo sapiens), sequence (P08047 whole entry, looked up): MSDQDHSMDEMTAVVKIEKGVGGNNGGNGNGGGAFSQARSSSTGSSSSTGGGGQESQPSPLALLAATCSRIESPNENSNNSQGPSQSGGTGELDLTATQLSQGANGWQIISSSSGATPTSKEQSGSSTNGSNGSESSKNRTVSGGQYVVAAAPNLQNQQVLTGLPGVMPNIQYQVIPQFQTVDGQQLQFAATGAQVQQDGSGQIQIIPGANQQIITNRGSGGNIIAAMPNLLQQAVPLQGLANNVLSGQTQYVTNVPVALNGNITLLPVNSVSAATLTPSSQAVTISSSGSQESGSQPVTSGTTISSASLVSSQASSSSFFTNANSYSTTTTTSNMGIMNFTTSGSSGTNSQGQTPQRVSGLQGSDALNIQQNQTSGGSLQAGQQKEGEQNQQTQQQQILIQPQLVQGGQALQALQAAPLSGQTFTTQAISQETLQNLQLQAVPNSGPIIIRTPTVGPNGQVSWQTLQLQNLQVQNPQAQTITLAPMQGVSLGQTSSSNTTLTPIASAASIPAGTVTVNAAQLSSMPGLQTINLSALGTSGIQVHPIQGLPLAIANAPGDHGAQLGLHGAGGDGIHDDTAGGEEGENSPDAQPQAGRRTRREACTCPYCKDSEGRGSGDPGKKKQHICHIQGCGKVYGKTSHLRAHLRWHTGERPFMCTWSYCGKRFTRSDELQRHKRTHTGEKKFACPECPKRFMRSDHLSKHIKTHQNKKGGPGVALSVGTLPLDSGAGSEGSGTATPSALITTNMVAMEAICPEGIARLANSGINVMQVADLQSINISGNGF
Signal transducer and activator of transcription 3 (Homo sapiens), sequence (P40763 whole entry, looked up): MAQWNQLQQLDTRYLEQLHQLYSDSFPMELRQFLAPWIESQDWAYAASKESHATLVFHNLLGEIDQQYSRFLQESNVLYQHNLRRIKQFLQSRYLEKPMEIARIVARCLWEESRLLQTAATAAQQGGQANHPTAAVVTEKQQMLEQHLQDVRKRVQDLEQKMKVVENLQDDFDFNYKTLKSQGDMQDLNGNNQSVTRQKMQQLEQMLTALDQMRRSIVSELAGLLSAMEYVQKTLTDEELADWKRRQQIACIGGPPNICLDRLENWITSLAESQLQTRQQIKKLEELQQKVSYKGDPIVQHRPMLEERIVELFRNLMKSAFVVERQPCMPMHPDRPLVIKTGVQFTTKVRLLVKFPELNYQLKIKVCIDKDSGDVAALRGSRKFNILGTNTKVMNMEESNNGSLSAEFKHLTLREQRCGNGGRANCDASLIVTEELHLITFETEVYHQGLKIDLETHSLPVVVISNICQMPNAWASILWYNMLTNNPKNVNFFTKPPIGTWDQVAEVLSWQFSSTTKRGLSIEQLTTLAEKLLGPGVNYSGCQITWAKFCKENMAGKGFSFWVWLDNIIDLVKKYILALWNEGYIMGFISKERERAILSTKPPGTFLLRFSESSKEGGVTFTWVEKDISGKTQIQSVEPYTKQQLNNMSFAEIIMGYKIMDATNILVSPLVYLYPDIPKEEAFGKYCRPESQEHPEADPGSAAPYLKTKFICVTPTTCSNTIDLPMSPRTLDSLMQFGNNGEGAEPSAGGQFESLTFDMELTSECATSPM
Steroid hormone receptor ERR1 (Homo sapiens), sequence (P11474 whole entry, looked up, the tested form may be a part): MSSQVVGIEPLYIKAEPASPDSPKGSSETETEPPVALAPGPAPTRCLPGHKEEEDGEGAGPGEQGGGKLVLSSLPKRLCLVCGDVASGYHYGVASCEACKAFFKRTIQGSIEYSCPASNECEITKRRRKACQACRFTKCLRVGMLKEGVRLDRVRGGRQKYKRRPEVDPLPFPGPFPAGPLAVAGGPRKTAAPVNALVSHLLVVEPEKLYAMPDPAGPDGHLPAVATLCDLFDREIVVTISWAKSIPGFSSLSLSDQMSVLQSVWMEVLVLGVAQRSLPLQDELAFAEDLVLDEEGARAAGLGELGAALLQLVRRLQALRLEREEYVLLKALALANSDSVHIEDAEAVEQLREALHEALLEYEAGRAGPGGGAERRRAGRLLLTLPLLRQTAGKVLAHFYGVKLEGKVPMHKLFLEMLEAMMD

FC1CC(F)(F)C(F)(F)C1(F)F (centres undefined)
not listed: [19]
inactive: all other assays above

FC(F)(F)C(F)(F)C(F)(F)C(F)(F)C(F)(F)C(F)(F)CCS
not listed: [17]
inactive: all other assays above

O=C(O)C(F)(OC(F)(F)C(F)(OC(F)(F)C(F)(F)C(F)(F)F)C(F)(F)F)C(F)(F)F (centres undefined)
active: [15] 18.4 µM
inactive: [1] | [2] | [3] | [4] | [5] | [7] | [8] | [9] | [10] | [11] | [12] | [13] | [15] | [19] | [16] | [17] | [18]

CCCCCCS
active: [10] 68.8 µM
not listed: [17] | [19]
inactive: all other assays above

OCC(F)(F)C(F)(F)C(F)(F)C(F)(F)C(F)(F)C(F)(F)F
active: [2] 242 µM | [7] 234 µM | [11] 239 µM
not listed: [19]
inactive: all other assays above

Cc1cccc(N(C)C)c1
not listed: [5] | [6] | [17]
inactive: all other assays above

[Co]
active: [2] 13.8 µM | [15] 32.5 µM
inactive: all other assays above
